Inconclusive results are not listed. A call without a number means that no potency is given here. Calls of active or inactive are those of the source. The call rests on the fitted dose curve; in most records, active means well fitted curve in the direction sought with a large enough effect; inconclusive means small, poorly fitted or top-dose-only effect, or another doubt; inactive means no such curve, though single readings can be large; an effect the other way counts as inactive or inconclusive.

Protein phosphatase 1D (Homo sapiens), sequence (O15297 whole entry, looked up): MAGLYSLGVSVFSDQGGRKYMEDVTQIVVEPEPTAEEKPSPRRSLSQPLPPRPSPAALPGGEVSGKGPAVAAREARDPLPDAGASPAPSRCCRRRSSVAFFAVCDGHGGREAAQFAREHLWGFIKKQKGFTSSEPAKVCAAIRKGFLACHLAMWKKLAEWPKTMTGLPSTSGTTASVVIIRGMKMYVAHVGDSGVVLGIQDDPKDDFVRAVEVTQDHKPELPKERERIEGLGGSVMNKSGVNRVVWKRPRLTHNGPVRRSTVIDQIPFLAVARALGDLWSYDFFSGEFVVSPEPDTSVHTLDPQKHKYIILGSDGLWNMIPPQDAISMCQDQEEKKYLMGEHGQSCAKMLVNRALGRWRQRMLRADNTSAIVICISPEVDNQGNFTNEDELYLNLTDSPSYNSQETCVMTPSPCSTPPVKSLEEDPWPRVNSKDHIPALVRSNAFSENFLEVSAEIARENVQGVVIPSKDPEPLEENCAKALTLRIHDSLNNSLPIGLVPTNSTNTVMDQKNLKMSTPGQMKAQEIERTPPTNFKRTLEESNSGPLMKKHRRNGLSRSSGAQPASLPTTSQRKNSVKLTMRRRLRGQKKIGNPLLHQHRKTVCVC
Calcium and integrin-binding protein 1 (Homo sapiens), sequence (Q99828 whole entry, looked up): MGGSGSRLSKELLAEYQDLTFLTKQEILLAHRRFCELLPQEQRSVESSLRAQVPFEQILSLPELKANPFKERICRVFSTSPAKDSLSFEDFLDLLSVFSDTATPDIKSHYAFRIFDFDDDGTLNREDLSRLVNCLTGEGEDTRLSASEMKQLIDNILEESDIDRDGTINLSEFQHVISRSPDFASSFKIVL

Test system in the first assay: not listed separately
Description: qHTS to identify inhibitors of the type 1 interferon - major histocompatibility complex class I in skeletal muscle: primary screen against the NCATS Mechanism Interrogation Plate v5.0 (MIPE) Libary (AID 1347411). Further: nearly all actives have a fitted effect of over 65% in size. Further: potency means the concentration at half of the fitted maximal effect. Conditions: iHSKM cells + IFN-b, HiBiT-tagged MHC-I luminescence, 24 h; series mostly up to 45.8 µM. A digest of the protocol: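 IFN-beta-driven (4 ng/ml) HLA-B-HiBit expression in CRISPR-tagged C25cl48 myoblasts; compounds 11-pt, 1:3, max 46 uM, 24 hr exposure; lytic NanoLuc complementation luminescence.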
A general note: qHTS replaces the single test concentration by a dilution series.
Consider `c1cc(OCCN2CCCCC2)cc(-c2n[nH]c3ccc(-c4ncn[nH]4)cc23)c1`, for which the Potency result is “inactive”.
Consider `CC(C)(CO)[C@@H](O)C(=O)NCCC(=O)O`, for which the Potency result was “inactive”.
The same measure, in the same setting: to `CCNC(=O)c1noc(-c2cc(C(C)C)c(O)cc2O)c1-c1ccc(CN2CCOCC2)cc1` belongs 0.0415 µM (active); to `c1ccc(CNc2nc(N3CCOc4ccccc43)nc3c2CCCC3)cc1`, “inactive”; to `CCOc1ccccc1N=Nc1c(C)[nH]n(-c2nc(-c3ccccc3)cs2)c1=O`, “inactive”.
For the compound `CCCCc1ccc(NS(=O)(=O)c2ccc(C)c(C(=O)N3CCN(c4cccc(C)c4C)CC3)c2)cc1`, the Potency result was “inactive”.
Same read-out and setting: for `CCOC(=O)c1c(CSc2ccccc2)n(C)c2cc(Br)c(O)c(CN(C)C)c12` the value was “inactive”.
Take `COc1nc(C)cnc1NS(=O)(=O)c1cccnc1-c1ccc(-c2nnco2)cc1`: the Potency entry is “inactive”.
On the same count and under the same terms, for `COc1ccc2c(c1)c(C1=C(c3c[nH]c4ccccc34)C(=O)NC1=O)cn2CCCN(C)C` the value was 20.8 µM (active); for `OC1CCC(Nc2ncc3nc(Nc4c(F)cc(F)cc4F)n([C@@H]4CCOC4)c3n2)CC1` (stereo partly specified), “inactive”.
Take `NC[C@H]1O[C@H](O[C@@H]2[C@@H](O)[C@@H](O[C@H]3O[C@H](CO)[C@@H](O)[C@H](N)[C@@H]3O)[C@H](N)C[C@@H]2N)[C@H](O)[C@@H](O)[C@H]1O`: the Potency entry is “inactive”.
Consider `Cc1cc(NC(=O)Nc2ccc(N(C)C)cc2)c2cc(F)cc(F)c2n1`, for which the Potency entry is “inactive”.
In the case of `N#CC(c1ccnc(NCCc2cccnc2)n1)c1nc2ccccc2s1` (stereo unspecified), the Potency is 14.7 µM (active).
The same measure, in the same setting: for `CC1=C(C(=O)Nc2cc3cn[nH]c3cc2F)C(c2ccc(C(F)(F)F)cc2)CC(=O)N1` (stereo unspecified) the value was “inactive”; for `CCc1cccc(CC)c1NC(=O)N1Cc2[nH]nc(NC(=O)c3ccc(N4CCN(C)CC4)cc3)c2C1`, 10.4 µM (active).

A further assay concerns the target Protein phosphatase 1D (Homo sapiens) (UniProt O15297). Nature of the assay: RapidFire Mass Spectrometry qHTS Assay for Modulators of WT P53-Induced Phosphatase 1 (WIP1) (AID 1347424).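 Further: amount of dephosphorylated VEPPL-S-QETFS peptide product formed by WIP1.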 Conditions: WIP1 dephosphorylation of phosphopeptide, RapidFire MS; series mostly up to 63 µM. The method in brief: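 RapidFire mass spectrometry measured dephosphorylated peptide after 5 min room-temperature reaction of 2 uM VEPPL-pS-QETFS with 10 nM WIP1 (50 mM Tris-HCl pH 7.5, 30 mM MgCl2, 0.1 mM EGTA, BSA), following 1 hr compound preincubation; 1 uM isotope-labelled product standard.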
In the case of `CN(C)CCN(Cc1ccc(Cl)cc1)c1ccccn1`, the Potency result is “inactive”.
The same measure, in the same setting: for `OC[C@H]1O[C@@H](OCCc2ccc(O)cc2)[C@H](O)[C@@H](O)[C@H]1O` the value was “inactive”.
On the same count and under the same terms, for `O=C(CCCN1CCN(c2ccc(F)cc2)CC1)NC1c2ccccc2CSc2ccccc21` (stereo unspecified) the value was “inactive”; for `O[C@@H](COc1cccc2ncccc12)CN1CCN(C2c3ccccc3[C@@H]3[C@H](c4ccccc42)C3(F)F)CC1` (stereo partly specified), “inactive”; for `CCCCC[C@H](O)C=C[C@H]1[C@H](O)CC(=O)[C@H]1CC=CCCCC(=O)O`, “inactive”.

The target is the same in the next assay. Nature of the assay: Rhodamine-PBP qHTS Assay for Modulators of WT P53-Induced Phosphatase 1 (WIP1) (AID 1347425). Conditions: recombinant WIP1, Rhodamine-PBP phosphate fluorescence, real-time; series mostly up to 57.5 µM. The method in brief: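 Read-out: Rhodamine-PBP fluorescence (ex 525/em 598 nm) for released Pi, read each minute for 11 min after adding 10 uM VEPPL-pS-QETFS; signal taken as f1 minus pre-substrate f0. Enzyme 5 nM WIP1 with 1 hr room-temperature compound preincubation.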
Regarding `CN(C)CCN(Cc1ccc(Cl)cc1)c1ccccn1`, the outcome was inactive.
`OC[C@H]1O[C@@H](OCCc2ccc(O)cc2)[C@H](O)[C@@H](O)[C@H]1O`: the outcome was inactive.
Still for that read-out and setting: to `O=C(CCCN1CCN(c2ccc(F)cc2)CC1)NC1c2ccccc2CSc2ccccc21` (stereo unspecified) belongs “inactive”; to `O[C@@H](COc1cccc2ncccc12)CN1CCN(C2c3ccccc3[C@@H]3[C@H](c4ccccc42)C3(F)F)CC1` (stereo partly specified), “inactive”; to `CCCCC[C@H](O)C=C[C@H]1[C@H](O)CC(=O)[C@H]1CC=CCCCC(=O)O`, “inactive”.

Test system in the next assay: not listed separately
Description: Primary qHTS for inhibitors of La Crosse Virus (LACV) - induced cell death in SH-SY5Y cells (AID 1508616).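 Further: top concentration of the series differs between compounds; higher means more rescue of cells from virus-induced death.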 The settings on record: SH-SY5Y LACV cytopathicity rescue, ATP luminescence, 6 d; series mostly up to 4.29 µM. A digest of the protocol:
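Screening measures cell viability in LACV-infected SH-SY5Y cultures. Compound was added before virus (0.01 MOI), and ATP was detected by luminescence 6 days later.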
Regarding `CN(C)CCN(Cc1ccc(Cl)cc1)c1ccccn1`, the compound was called inactive.
For `OC[C@H]1O[C@@H](OCCc2ccc(O)cc2)[C@H](O)[C@@H](O)[C@H]1O`, the compound was classed as inactive.
As to `O=C(CCCN1CCN(c2ccc(F)cc2)CC1)NC1c2ccccc2CSc2ccccc21` (stereo unspecified), the compound was classed as inactive.
Consider `O[C@@H](COc1cccc2ncccc12)CN1CCN(C2c3ccccc3[C@@H]3[C@H](c4ccccc42)C3(F)F)CC1` (stereo partly specified), for which the call was inactive.
The same measure, in the same setting: to `CCCCC[C@H](O)C=C[C@H]1[C@H](O)CC(=O)[C@H]1CC=CCCCC(=O)O` belongs “inactive”.

The next assay deals with Calcium and integrin-binding protein 1 (Homo sapiens) (UniProt Q99828). Description: Primary qHTS for Identification of Calcium Integrin Binding Protein 1 (CIB1) Competitor (AID 1508620).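 Further: GST tagged CIB1 binding a fluorescein labelled alphaIIb integrin peptide tracer; top concentration of the series differs between compounds.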 Conditions: CIB1-GST / FITC-alphaIIb peptide fluorescence polarization; series mostly up to 57.7 µM. A digest of the protocol:
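CIB1-GST (1 uM final) and compound incubated 15 min at room temperature before adding FITC-alphaIIb peptide tracer (100 nM final). Competition for binding read by fluorescence polarization (ex 480, em 540) after another 15 min at room temperature.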
Turning to `Cc1ccc(S(=O)(=O)Nc2nc3ccccc3nc2Nc2ccc3nsnc3c2)cc1`, the Potency entry was “inactive”.
The same measure, in the same setting: for `Nc1ncnc2c1ncn2[C@@H]1O[C@H](CO)[C@@H](O)[C@@H]1O` the value was “inactive”; for `Cc1nc2c([nH]1)CCN(C(=O)c1ccc(NC(=O)c3ccccc3-c3ccccc3)cc1)c1ccccc1-2`, “inactive”.
Still for that read-out and setting: for `CN1CCN2c3ncccc3Cc3ccccc3C2C1` (stereo unspecified) the value was “inactive”.
The same measure, in the same setting: for `CN(C)CCN(Cc1ccc(Cl)cc1)c1ccccn1` the value was “inactive”.
For `O=C1C(c2c(O)[nH]c3ccccc23)=Nc2ccccc21`, the Potency result was “inactive”.
Still for that read-out and setting: for `CN1CC(=O)NC1=NC(=O)Nc1cccc(Cl)c1` the value was “inactive”; for `CCCCC(C)(C)[C@H](O)C=C[C@H]1[C@H](O)CC(=O)[C@H]1CC=CCCCC(=O)O`, “inactive”.
In the case of `Cc1cccc(-c2[nH]c(C(C)(C)C)nc2-c2ccc3c(c2)OCO3)n1`, the Potency result is “inactive”.
In the case of `O=[N+]([O-])c1ccc(Nc2ccccc2-c2ccccc2)c2nonc12`, the Potency entry was “inactive”.
For `OC[C@H]1O[C@@H](OCCc2ccc(O)cc2)[C@H](O)[C@@H](O)[C@H]1O`, the Potency entry was “inactive”.
`CC(C)C[C@@H](N)[C@H](O)C(=O)N[C@H](C(=O)N[C@H](C(=O)N[C@@H](CC(=O)O)C(=O)O)C(C)C)C(C)C`: the Potency entry is “inactive”.
In the case of `O=C(CCCN1CCN(c2ccc(F)cc2)CC1)NC1c2ccccc2CSc2ccccc21` (stereo unspecified), the Potency result was “inactive”.
On to `O[C@@H](COc1cccc2ncccc12)CN1CCN(C2c3ccccc3[C@@H]3[C@H](c4ccccc42)C3(F)F)CC1` (stereo partly specified), for which the Potency entry is “inactive”.
For `CCNC(=O)c1noc(-c2cc(C(C)C)c(O)cc2O)c1-c1ccc(CN2CCOCC2)cc1`, the Potency result is “inactive”.
Same read-out and setting: to `c1ccc(CNc2nc(N3CCOc4ccccc43)nc3c2CCCC3)cc1` belongs “inactive”; to `CCOc1ccccc1N=Nc1c(C)[nH]n(-c2nc(-c3ccccc3)cs2)c1=O`, “inactive”; to `CCCCC[C@H](O)C=C[C@H]1[C@H](O)CC(=O)[C@H]1CC=CCCCC(=O)O`, “inactive”.
On to `CCOC(=O)c1c(CSc2ccccc2)n(C)c2cc(Br)c(O)c(CN(C)C)c12`, for which the Potency entry is “inactive”.
As to `COc1ccc2c(c1)c(C1=C(c3c[nH]c4ccccc34)C(=O)NC1=O)cn2CCCN(C)C`, the Potency entry is “inactive”.
The same measure, in the same setting: for `OC1CCC(Nc2ncc3nc(Nc4c(F)cc(F)cc4F)n([C@@H]4CCOC4)c3n2)CC1` (stereo partly specified) the value was “inactive”.
On the same count and under the same terms, for `NC[C@H]1O[C@H](O[C@@H]2[C@@H](O)[C@@H](O[C@H]3O[C@H](CO)[C@@H](O)[C@H](N)[C@@H]3O)[C@H](N)C[C@@H]2N)[C@H](O)[C@@H](O)[C@H]1O` the value was “inactive”; for `Cc1cc(NC(=O)Nc2ccc(N(C)C)cc2)c2cc(F)cc(F)c2n1`, “inactive”.
`N#CC(c1ccnc(NCCc2cccnc2)n1)c1nc2ccccc2s1` (stereo unspecified): the Potency result was “inactive”.
Same read-out and setting: for `CC1=C(C(=O)Nc2cc3cn[nH]c3cc2F)C(c2ccc(C(F)(F)F)cc2)CC(=O)N1` (stereo unspecified) the value was “inactive”.
`CCc1cccc(CC)c1NC(=O)N1Cc2[nH]nc(NC(=O)c3ccc(N4CCN(C)CC4)cc3)c2C1`: the Potency result is “inactive”.
